Reference: the supplement of paper PMC6555819

Columns and labels:
Assay in all cases: PBM binding z-score (relative to random genomic background probes); higher = stronger binding; sequences stand for … in GC…GCGATTGACAGCGTAGAATGAAGG
[1] = system: FXR:RXRa (NR concentration 270 nM, RXRa partner concentration 90 nM)
Summary of the method: (§1)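 Probes were double-stranded and carried 34-nt variable regions with direct-repeat seeds, single-nucleotide variants, half-site ablations and random human genomic background sequences, printed on custom Agilent 4×180K protein-binding microarrays. Arrays were incubated 1 h with ligand-free nuclear receptor dimers in PBS pH 7.4, 2% milk, 0.02% Triton X-100, 1 mM DTT, 0.2 mg/mL BSA and 0.4 mg/ml salmon testes DNA. Antibodies against each partner (one per run) detected binding, and scanned fluorescence was regression-normalized. Binding z-scores use the random background probes as reference.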

[2] = system: LXRa:RXRa (NR concentration 270 nM, RXRa partner concentration 90 nM)
Summary of the method: as §1

[3] = system: LXRa homodimer (NR concentration 270 nM)
Summary of the method: as §1

[4] = system: LXRb:RXRa (NR concentration 270 nM, RXRa partner concentration 90 nM)
Summary of the method: as §1

[5] = system: LXRb homodimer (NR concentration 270 nM)
Summary of the method: as §1

[6] = system: PPARa:RXRa (NR concentration 270 nM, RXRa partner concentration 90 nM)
Summary of the method: as §1

[7] = system: PPARg:RXRa (NR concentration 180 nM, RXRa partner concentration 90 nM)
Summary of the method: as §1

[8] = system: PPARg:RXRa 270nM:90nM, anti-RXR (NR concentration 270 nM, RXRa partner concentration 90 nM)
Summary of the method: as §1

[9] = system: PPARg:RXRa 30nM:10nM, anti-RXR (NR concentration 30 nM, RXRa partner concentration 10 nM)
Summary of the method: as §1

[10] = system: PPARg:RXRa 90nM:30nM, anti-RXR (NR concentration 90 nM, RXRa partner concentration 30 nM)
Summary of the method: as §1

[11] = system: PPARg:RXRa DBDmut IVT, anti-RXR (DBD mutation: RXRa K156A/R161A, NR concentration 270 nM, RXRa partner concentration 90 nM)
Summary of the method: as §1

[12] = system: PPARg:RXRa IVT, anti-PPARg (NR concentration 270 nM, RXRa partner concentration 90 nM)
Summary of the method: as §1

[13] = system: PPARg DBDmut:RXRa IVT, anti-PPARg (DBD mutation: PPARg1 K132A/R137A, NR concentration 270 nM, RXRa partner concentration 90 nM)
Summary of the method: as §1

[14] = system: PPARg DBDmut IVT, anti-PPARg (DBD mutation: PPARg1 K132A/R137A, NR concentration 270 nM)
Summary of the method: as §1

[15] = system: PPARg homodimer (NR concentration 180 nM)
Summary of the method: as §1

[16] = system: PXR:RXRa (NR concentration 270 nM, RXRa partner concentration 90 nM)
Summary of the method: as §1

[17] = system: PXR homodimer (NR concentration 270 nM)
Summary of the method: as §1

[18] = system: RARa:RXR (NR concentration 270 nM, RXRa partner concentration 90 nM)
Summary of the method: as §1

[19] = system: RARa homodimer (NR concentration 270 nM)
Summary of the method: as §1

[20] = system: RARb:RXRa (NR concentration 270 nM, RXRa partner concentration 90 nM)
Summary of the method: as §1

Sequence | PBM binding z-score [1] | PBM binding z-score [2] | PBM binding z-score [3] | PBM binding z-score [4] | PBM binding z-score [5] | PBM binding z-score [6] | PBM binding z-score [7] | PBM binding z-score [8] | PBM binding z-score [9] | PBM binding z-score [10] | PBM binding z-score [11] | PBM binding z-score [12] | PBM binding z-score [13] | PBM binding z-score [14] | PBM binding z-score [15] | PBM binding z-score [16] | PBM binding z-score [17] | PBM binding z-score [18] | PBM binding z-score [19] | PBM binding z-score [20]
TCTGCTATGTCAGTTGGTCAGCTAACGAGCTGCC | -0.167 | -0.237 | -1.15 | -0.392 | -0.0439 | -0.108 | -0.623 | 0.446 | 0.854 | 0.78 | 0.621 | 0.807 | -0.394 | 0.0922 | -0.53 | -0.0982 | -1.36 | -0.0374 | -1.02 | 0.481
TCTGTTAGTTGATTAGGGCAACCGAAACAGCGGA | 0.614 | 0.576 | 0.141 | 0.571 | 1.9 | 0.523 | 0.000964 | 1.9 | 3.28 | 2.74 | 1.71 | 1.89 | 1.51 | 1.52 | 1.09 | 0.57 | 0.354 | 0.456 | 0.969 | 1.19
GCTGCTAGGTCAACTGGTGGTCAGCTAAAGCTCG | 4.15 | 3.04 | -0.00351 | 1.99 | -0.442 | 3.55 | 2.75 | 3.48 | 0.603 | 2.25 | 4.77 | 4.33 | -0.118 | -0.735 | 2.55 | 1.61 | -0.644 | 3.34 | -0.0343 | 4.23
ATATCTAGGTAAAGATAGTTCAGTGAATGCAAAT | 0.0166 | 3.97 | 0.545 | 0.556 | 0.365 | 2.2 | 3.15 | 1.99 | 1 | 1.6 | 5.82 | 5.59 | 2.76 | 1.53 | 1.12 | 0.896 | 0.584 | 0.384 | 0.705 | 0.775
ATATGTAGGTTAGCTGGGATCATTCAGACTAGGC | 0.641 | 0.823 | 0.0491 | 0.629 | 0.181 | 2.71 | 3.18 | 2.72 | 0.999 | 1.85 | 6.87 | 5.92 | 1.97 | 2.29 | 0.83 | 1.21 | 0.543 | 0.547 | 0.6 | 0.723
CAGCCTAGGACAGGGCCAGTATAGGAGGAACGTT | -0.452 | -0.926 | -0.352 | -0.799 | -0.979 | -0.804 | 0.36 | -0.522 | -0.216 | -0.473 | -0.459 | -0.805 | -1.23 | -1.3 | 0.0188 | -0.859 | -0.323 | -0.684 | -0.467 | -0.0437
GCTATTATTTGAAAGGGCAACCGAATGATTCTCG | 0.306 | 0.97 | 1.37 | 0.925 | 0.441 | 1.08 | 0.626 | 1.41 | 0.637 | 0.844 | 0.681 | 0.479 | 0.791 | 0.619 | 1.8 | 0.697 | 1.02 | 1.07 | 2.43 | 2.09
ATATGTAGGTTACATCCGGGTCATTGAGGCTATG | 2.34 | 4.14 | 1.44 | 2.74 | 1.01 | 4.44 | 5.78 | 5.04 | 2.75 | 4.39 | 7.27 | 7.27 | 2.02 | 2.36 | 1.82 | 3.65 | 4.12 | 3.65 | 0.615 | 2.38
TCTATTAGTTGAAGGGCACCCGACGAGTCCGTTT | 0.72 | 0.953 | 0.3 | 0.709 | 0.846 | 0.943 | 0.172 | 2 | 3.71 | 2.96 | 2.29 | 0.553 | 0.299 | 1.3 | 1.25 | 0.824 | 1 | 0.844 | 1.45 | 1.36
CTACCAAGGTGAACAGGGTCGTTGATTACTATTC | 1.07 | 0.788 | -0.0558 | 1.58 | -0.226 | 2.32 | 1.23 | 1.38 | 0.0525 | 0.997 | 1.92 | 2.88 | 0.525 | 0.178 | 0.785 | 1.89 | 0.796 | 2.11 | 0.321 | 1.75
ATATGTATGTTACATCCGGGTCATTCAGGCTATG | 1.15 | 1.58 | 0.696 | 2.06 | 0.763 | 2.94 | 1.75 | 1.55 | 0.754 | 1.22 | 3.22 | 3.46 | 1.61 | 1.67 | 1.16 | 2.54 | 1.37 | 2.59 | 0.761 | 1.52
CTCGAAAGGTCGTGCTAAGGTGAGTATACCAAAC | 5.5 | 4.12 | 0.337 | 3.46 | 0.12 | 5.03 | 3.4 | 4.54 | 1.67 | 3.46 | 0.626 | 2.19 | 0.542 | 0.415 | 2.51 | 3.71 | 0.449 | 5.09 | 0.258 | 4.05
CGTCCAAGGTCATAGGCGGTCAGTGAAGACAGAT | 7.45 | 6.83 | 2.89 | 4.79 | 0.324 | 5.55 | 4.7 | 5.18 | 1.82 | 3.6 | 2.93 | 3.58 | -0.0996 | 0.332 | 2.85 | 5.12 | 1.57 | 4.75 | 1.15 | 4.94
